In PubChem BioAssay AID608 (Sanford-Burnham Center for Chemical Genomics, 2007):
Out of some 3,800 compounds screened, about 50 (1%) were called active. How the calls were made is not given here. The list shows a part of the results. Measured potencies and affinities stand elsewhere.

Biological target: Peptidyl-prolyl cis-trans isomerase FKBP1A (Homo sapiens) (UniProt P62942)
Test: FKBP12 binders, biophysical, NMR detection (AID 608)
Details: NMR binding, purified FKBP12

Chain of Peptidyl-prolyl cis-trans isomerase FKBP1A (Homo sapiens) (P62942 whole entry, looked up): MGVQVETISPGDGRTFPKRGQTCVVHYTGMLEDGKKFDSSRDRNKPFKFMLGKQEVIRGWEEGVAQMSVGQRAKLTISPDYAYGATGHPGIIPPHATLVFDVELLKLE

SMILES | outcome
O=C(Nc1ccc(OCC(=O)N2CCOCC2)cc1)c1cccnc1 | inactive
